These results are taken from article PMC7862700, “An all-to-all approach to the identification of sequence-specific readers for epigenetic DNA modifications on cytosine”.

Assay in all cases: DAPPL (digital affinity profiling via proximity ligation, sequencing); 10 mM Tris-HCl pH 7.5, 50 mM NaCl, 1 mM DTT, 4% glycerol, room temperature, 30 min; GST-TFs on glutathione beads, 16-mer random dsDNA library, 0.1% formaldehyde crosslink after washing; high values mean tight binding
Common to all, as to conditions: protein: recombinant; tags: N-terminal GST; dsDNA, one strand shown

One assay concerns the target T1, FLI1 (Homo sapiens, UniProt Q01543 1-452).
T1 sequence: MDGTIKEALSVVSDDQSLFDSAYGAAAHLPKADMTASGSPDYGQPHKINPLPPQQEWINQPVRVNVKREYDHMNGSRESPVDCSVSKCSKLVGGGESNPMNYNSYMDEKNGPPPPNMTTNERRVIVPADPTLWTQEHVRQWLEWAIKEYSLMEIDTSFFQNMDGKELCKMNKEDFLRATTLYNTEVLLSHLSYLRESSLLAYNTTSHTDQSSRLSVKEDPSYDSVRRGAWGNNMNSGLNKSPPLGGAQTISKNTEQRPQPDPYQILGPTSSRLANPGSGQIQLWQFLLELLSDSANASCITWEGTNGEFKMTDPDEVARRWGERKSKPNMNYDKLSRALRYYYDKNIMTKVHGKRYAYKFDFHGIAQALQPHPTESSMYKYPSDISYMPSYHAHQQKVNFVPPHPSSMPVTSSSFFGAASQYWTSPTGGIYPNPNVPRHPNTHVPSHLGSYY
The essentials:
(§1)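 Binding signal is given per hexamer as its read frequency for a factor divided by its frequency in the tag-only sample. GST-fused human transcription factors were expressed in yeast, captured on glutathione beads, barcoded with DNA and pooled with that sample, then incubated with 200 nmole of a 16-mer random double-stranded DNA library in Tris/NaCl/DTT/glycerol buffer for 30 min at room temperature. The pools were then washed, crosslinked, proximity-ligated, amplified by PCR and sequenced on an Illumina NextSeq500.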

A further assay has as its target T2, ELK1 (Homo sapiens, UniProt P19419 1-428).
T2 sequence: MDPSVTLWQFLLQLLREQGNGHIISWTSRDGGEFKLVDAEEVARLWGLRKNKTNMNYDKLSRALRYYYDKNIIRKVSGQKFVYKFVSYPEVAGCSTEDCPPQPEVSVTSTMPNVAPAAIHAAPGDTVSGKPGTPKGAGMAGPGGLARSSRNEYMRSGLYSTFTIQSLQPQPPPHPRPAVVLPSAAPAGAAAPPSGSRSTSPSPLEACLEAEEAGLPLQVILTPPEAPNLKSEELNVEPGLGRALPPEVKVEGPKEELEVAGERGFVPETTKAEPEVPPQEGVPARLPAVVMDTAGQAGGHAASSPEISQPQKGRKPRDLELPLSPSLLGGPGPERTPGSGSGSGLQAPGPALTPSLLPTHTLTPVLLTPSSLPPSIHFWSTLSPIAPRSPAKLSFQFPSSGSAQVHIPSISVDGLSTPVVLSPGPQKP
The essentials: as §1

Another assay deals with T3, GABPA (Homo sapiens, UniProt Q06546 1-454).
T3 sequence: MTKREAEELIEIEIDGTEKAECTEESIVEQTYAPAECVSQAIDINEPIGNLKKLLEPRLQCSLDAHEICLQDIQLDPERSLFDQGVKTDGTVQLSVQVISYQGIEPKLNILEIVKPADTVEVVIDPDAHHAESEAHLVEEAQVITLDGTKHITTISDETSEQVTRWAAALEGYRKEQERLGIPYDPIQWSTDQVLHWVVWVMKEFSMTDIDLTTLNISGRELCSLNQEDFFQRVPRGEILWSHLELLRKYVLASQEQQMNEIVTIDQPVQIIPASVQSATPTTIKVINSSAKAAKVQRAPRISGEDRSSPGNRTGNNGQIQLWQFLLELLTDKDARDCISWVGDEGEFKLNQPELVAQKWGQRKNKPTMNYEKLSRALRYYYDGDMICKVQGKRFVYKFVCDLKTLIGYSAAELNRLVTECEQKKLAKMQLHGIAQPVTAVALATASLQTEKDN
The essentials: as §1

The next assay deals with T4, ERG (Homo sapiens, UniProt P11308 1-479).
T4 sequence: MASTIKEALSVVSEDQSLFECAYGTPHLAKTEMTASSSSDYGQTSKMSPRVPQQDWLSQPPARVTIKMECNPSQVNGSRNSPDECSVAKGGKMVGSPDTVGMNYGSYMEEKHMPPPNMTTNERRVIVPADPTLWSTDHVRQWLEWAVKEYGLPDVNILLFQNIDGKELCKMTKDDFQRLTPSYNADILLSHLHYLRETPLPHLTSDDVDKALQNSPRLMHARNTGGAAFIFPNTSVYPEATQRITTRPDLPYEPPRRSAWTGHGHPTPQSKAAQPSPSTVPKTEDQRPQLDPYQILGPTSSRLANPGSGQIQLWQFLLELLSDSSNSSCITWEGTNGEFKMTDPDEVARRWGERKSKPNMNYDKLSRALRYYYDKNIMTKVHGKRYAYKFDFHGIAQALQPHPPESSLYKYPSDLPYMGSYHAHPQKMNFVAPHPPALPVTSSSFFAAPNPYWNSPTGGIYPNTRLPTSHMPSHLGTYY
The essentials: as §1

Another assay has as its target ELF1 (Homo sapiens, UniProt P32519 1-619). The gist of the method:
as §1

Another assay has as its target T5, EHF (Homo sapiens, UniProt Q9NZC4 1-300).
T5 sequence: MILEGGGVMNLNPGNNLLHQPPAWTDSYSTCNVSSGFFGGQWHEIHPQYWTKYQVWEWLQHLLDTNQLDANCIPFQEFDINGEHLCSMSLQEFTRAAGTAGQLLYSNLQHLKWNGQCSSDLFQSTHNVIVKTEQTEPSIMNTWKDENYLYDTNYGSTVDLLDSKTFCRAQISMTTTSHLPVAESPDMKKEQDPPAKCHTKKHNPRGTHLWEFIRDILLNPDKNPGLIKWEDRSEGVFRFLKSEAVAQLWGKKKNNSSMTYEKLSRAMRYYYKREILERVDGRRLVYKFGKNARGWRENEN
The gist of the method:
as §1

The target in another assay is SPI1 (Homo sapiens, UniProt P17947 1-270). The gist of the method:
as §1

The target of the next assay is SPIB (Homo sapiens, UniProt Q01892 1-262). The gist of the method: as §1
SPIB, sequence (Q01892 whole entry): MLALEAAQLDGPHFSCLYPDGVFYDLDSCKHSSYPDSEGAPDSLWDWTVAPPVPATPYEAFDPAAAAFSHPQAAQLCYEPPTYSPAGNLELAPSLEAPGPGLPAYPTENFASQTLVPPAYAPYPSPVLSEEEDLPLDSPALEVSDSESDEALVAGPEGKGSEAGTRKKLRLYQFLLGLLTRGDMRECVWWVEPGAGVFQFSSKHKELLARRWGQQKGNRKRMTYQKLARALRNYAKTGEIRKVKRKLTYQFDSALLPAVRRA
For a further assay, the target named is T6, ELK3 (Homo sapiens, UniProt P41970 1-407).
T6 sequence: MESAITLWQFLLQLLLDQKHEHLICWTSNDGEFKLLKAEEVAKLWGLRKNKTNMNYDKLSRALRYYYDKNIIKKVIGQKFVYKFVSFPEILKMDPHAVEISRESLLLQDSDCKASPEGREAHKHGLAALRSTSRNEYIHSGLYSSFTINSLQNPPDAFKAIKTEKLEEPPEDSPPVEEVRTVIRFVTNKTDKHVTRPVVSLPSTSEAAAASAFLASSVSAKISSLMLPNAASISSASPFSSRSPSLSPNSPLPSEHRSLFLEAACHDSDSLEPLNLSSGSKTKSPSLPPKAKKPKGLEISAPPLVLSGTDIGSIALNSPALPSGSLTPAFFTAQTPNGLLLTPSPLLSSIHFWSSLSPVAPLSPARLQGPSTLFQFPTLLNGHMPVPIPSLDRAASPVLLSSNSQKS
The essentials:
as §1

The next assay has as its target T7, FEV (Homo sapiens, UniProt Q99581 1-238).
T7 sequence: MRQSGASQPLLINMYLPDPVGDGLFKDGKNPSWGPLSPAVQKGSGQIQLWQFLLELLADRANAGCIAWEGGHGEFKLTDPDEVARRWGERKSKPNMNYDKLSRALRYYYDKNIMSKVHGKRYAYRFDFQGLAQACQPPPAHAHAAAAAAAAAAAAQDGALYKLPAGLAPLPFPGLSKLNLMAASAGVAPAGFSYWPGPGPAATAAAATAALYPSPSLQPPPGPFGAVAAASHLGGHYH
The essentials: as §1

The next assay addresses ETV5 (Homo sapiens, UniProt P41161 1-510). The gist of the method:
as §1

In another assay the target is T8, SPIC (Homo sapiens, UniProt Q8N5J4 1-248).
T8 sequence: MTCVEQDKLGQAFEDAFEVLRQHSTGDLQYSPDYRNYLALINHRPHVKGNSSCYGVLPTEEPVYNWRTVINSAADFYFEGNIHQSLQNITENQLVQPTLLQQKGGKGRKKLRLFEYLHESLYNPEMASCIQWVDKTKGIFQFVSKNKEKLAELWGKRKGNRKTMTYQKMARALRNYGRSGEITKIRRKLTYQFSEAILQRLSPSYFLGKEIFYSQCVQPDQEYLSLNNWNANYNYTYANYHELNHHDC
The essentials:
as §1

The target of another assay is ELF4 (Homo sapiens, UniProt Q99607 1-663). The essentials:
as §1

The target of the next assay is T9, ELK4 (Homo sapiens, UniProt P28324-2 1-405).
T9 sequence: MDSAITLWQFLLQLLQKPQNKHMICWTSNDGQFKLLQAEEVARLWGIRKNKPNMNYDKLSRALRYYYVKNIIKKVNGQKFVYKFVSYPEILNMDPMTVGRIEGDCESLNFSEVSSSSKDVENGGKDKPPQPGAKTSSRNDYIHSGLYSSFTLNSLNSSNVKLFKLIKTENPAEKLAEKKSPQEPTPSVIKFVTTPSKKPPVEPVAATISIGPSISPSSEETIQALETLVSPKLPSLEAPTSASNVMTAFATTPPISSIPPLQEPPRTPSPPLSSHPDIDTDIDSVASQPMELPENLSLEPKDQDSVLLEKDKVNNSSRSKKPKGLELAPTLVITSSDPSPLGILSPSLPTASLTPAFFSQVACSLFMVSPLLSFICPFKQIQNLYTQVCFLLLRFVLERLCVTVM
The essentials:
as §1

The next assay addresses T10, ETV2 (Homo sapiens, UniProt O00321 1-342).
T10 sequence: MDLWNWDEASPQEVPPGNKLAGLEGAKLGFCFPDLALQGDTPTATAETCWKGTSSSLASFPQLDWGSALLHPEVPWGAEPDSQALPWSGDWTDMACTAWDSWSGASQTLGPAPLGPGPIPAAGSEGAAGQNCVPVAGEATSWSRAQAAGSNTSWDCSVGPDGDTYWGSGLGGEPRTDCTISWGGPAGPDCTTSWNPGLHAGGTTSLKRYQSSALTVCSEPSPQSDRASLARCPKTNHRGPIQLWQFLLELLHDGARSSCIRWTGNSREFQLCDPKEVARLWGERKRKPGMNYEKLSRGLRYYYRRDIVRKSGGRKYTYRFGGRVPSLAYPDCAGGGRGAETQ
The essentials:
as §1

The target in another assay is ETV1 (Homo sapiens, UniProt P50549 1-477). The gist of the method: as §1
ETV1, sequence (P50549 whole entry): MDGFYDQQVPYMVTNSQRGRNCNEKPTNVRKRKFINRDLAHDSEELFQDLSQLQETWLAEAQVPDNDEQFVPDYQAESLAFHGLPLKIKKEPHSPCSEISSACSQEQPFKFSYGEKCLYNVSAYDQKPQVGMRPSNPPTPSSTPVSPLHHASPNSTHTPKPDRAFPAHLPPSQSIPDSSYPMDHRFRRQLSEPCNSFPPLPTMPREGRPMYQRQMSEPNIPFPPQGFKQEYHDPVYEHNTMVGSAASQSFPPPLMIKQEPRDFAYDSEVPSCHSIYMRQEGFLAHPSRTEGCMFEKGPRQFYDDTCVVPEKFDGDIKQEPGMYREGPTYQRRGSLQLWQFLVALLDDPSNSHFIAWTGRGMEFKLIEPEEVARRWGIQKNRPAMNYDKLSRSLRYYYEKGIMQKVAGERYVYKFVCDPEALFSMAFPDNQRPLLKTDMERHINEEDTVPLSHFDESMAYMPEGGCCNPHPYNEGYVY

ELF4, sequence (Q99607 whole entry): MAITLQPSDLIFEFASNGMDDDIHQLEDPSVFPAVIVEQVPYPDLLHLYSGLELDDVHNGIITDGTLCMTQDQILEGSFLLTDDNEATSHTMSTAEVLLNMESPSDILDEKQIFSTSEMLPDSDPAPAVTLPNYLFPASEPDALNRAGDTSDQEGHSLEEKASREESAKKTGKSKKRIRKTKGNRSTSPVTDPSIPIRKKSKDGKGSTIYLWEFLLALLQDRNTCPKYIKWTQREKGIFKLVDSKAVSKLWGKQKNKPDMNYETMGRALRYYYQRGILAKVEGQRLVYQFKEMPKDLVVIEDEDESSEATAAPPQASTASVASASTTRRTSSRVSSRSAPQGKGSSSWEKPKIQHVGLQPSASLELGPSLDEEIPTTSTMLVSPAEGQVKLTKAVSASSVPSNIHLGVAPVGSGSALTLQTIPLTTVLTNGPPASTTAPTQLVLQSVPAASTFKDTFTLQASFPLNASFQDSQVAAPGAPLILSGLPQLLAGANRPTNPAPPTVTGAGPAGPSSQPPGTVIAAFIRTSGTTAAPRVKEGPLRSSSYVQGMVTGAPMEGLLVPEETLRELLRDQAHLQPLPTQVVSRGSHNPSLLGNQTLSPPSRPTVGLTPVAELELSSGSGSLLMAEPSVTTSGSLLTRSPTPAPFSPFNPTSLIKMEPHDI
ETV5, sequence (P41161 whole entry): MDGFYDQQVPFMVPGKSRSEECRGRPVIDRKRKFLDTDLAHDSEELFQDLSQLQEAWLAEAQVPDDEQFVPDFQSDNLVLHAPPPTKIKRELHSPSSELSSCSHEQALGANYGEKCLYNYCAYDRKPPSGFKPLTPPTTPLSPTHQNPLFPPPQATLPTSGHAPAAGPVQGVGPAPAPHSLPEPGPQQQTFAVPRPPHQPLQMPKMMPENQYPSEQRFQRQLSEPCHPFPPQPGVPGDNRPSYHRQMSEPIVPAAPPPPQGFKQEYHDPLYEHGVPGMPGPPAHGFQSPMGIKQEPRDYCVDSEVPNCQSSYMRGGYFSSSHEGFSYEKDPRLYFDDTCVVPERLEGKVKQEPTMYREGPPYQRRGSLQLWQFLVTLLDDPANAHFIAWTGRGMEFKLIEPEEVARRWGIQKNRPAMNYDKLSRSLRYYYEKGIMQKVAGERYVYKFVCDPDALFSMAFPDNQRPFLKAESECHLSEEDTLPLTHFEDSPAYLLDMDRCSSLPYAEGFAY
ELF1, sequence (P32519 whole entry): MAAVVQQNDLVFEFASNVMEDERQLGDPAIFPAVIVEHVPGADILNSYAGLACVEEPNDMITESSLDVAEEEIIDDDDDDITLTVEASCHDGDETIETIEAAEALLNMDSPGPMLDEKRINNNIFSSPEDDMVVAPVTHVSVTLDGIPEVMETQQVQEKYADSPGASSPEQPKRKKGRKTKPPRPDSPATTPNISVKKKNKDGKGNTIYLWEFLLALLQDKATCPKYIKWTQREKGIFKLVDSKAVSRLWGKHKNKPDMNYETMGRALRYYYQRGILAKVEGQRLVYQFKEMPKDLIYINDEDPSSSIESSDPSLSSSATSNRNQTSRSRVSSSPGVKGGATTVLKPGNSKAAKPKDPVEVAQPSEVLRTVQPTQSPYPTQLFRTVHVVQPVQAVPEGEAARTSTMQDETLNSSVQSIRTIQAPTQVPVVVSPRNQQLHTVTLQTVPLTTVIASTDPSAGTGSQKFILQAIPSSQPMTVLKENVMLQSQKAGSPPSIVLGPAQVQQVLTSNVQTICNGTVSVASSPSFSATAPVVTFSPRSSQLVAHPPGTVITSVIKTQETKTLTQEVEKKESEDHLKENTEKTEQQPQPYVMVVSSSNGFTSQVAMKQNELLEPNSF

Consider ACACTC, for which the binding signal with FLI1 is 1.04 fold enrichment (6-mer frequency, TF over GST control); in the assay with ELK1, 1.1 fold enrichment (6-mer frequency, TF over GST control); with GABPA, 1.15 fold enrichment (6-mer frequency, TF over GST control); in the assay with ERG, 1.08 fold enrichment (6-mer frequency, TF over GST control); with ELF1, 1.12 fold enrichment (6-mer frequency, TF over GST control); with EHF it was 1.14 fold enrichment (6-mer frequency, TF over GST control). Further, the binding signal with SPI1 is 1.09 fold enrichment (6-mer frequency, TF over GST control); with SPIB it was 1.15 fold enrichment (6-mer frequency, TF over GST control); in the assay with ELK3, 1.19 fold enrichment (6-mer frequency, TF over GST control); with FEV, 1.12 fold enrichment (6-mer frequency, TF over GST control); with ETV5, 1.04 fold enrichment (6-mer frequency, TF over GST control); with SPIC it was 1.01 fold enrichment (6-mer frequency, TF over GST control). For the same sequence, the binding signal is 1.14 fold enrichment (6-mer frequency, TF over GST control) with ELF4; 1.19 fold enrichment (6-mer frequency, TF over GST control) in the assay with ELK4; 1.11 fold enrichment (6-mer frequency, TF over GST control) with ETV2; 1.07 fold enrichment (6-mer frequency, TF over GST control) with ETV1.

Take GCCCAT: the binding signal was 1.06 fold enrichment (6-mer frequency, TF over GST control) with FLI1; 1.05 fold enrichment (6-mer frequency, TF over GST control) with ELK1; 1.17 fold enrichment (6-mer frequency, TF over GST control) with GABPA; 1.04 fold enrichment (6-mer frequency, TF over GST control) with ERG; 1.06 fold enrichment (6-mer frequency, TF over GST control) with ELF1; 1.03 fold enrichment (6-mer frequency, TF over GST control) with SPI1. Moreover, the binding signal is 1.04 fold enrichment (6-mer frequency, TF over GST control) with SPIB; 1.04 fold enrichment (6-mer frequency, TF over GST control) with ELK3; 1.09 fold enrichment (6-mer frequency, TF over GST control) in the assay with FEV; 1.03 fold enrichment (6-mer frequency, TF over GST control) with ETV5; 1.12 fold enrichment (6-mer frequency, TF over GST control) with SPIC; 1.07 fold enrichment (6-mer frequency, TF over GST control) with ELF4. Besides, the binding signal was 1.23 fold enrichment (6-mer frequency, TF over GST control) with ELK4 and 1.01 fold enrichment (6-mer frequency, TF over GST control) with ETV2.
